Some structures have more than one record in an assay (separate samples or runs), and their calls can disagree. Activity calls are given as the source filed them. Rule for the calls: active = hit-call score of the fitted dose curve at least 0.9, where 1 is the maximum; inactive = score below 0.9.

The term AC50 denotes the midpoint of the concentration-response curve, whichever way the signal moves.

Test [1] in a line: ATG_DR4_LXR_CIS: Attagene CIS-FACTORIAL HepG2 Assay for human Liver X Receptor (LXR), DR4 submotif (AID 2282929). Particulars: HepG2 Attagene DR4 cis-reporter, mRNA transcription; actives raise or lower the signal. The procedure, abridged: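 HepG2 cells were transiently transfected with multiple cis-regulated reporter units and dosed for 24 hours. The DR4 reporter mRNA was quantified by RT-PCR, 6-FAM labelling and capillary electrophoresis. Bidirectional fits used DMSO as baseline.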

The target of test [2] is Aryl hydrocarbon receptor (Homo sapiens) (UniProt P35869). The test can be described thus: ATG_Ahr_CIS: Attagene CIS-FACTORIAL HepG2 Assay for human Aryl Hydrocarbon Receptor (Ahr) (AID 2282930). Particulars: HepG2 AhR cis-factorial reporter transcription; actives raise or lower the signal. The procedure, abridged: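 Transient MRTU transfection of HepG2 → 24 h compound exposure → total RNA, oligo(dT) RT → PCR, 6-FAM extension, HpaI cut → CE fluorescence. DMSO = baseline; bidirectional curve fit.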
Chain of Aryl hydrocarbon receptor (Homo sapiens) (P35869 whole entry, looked up): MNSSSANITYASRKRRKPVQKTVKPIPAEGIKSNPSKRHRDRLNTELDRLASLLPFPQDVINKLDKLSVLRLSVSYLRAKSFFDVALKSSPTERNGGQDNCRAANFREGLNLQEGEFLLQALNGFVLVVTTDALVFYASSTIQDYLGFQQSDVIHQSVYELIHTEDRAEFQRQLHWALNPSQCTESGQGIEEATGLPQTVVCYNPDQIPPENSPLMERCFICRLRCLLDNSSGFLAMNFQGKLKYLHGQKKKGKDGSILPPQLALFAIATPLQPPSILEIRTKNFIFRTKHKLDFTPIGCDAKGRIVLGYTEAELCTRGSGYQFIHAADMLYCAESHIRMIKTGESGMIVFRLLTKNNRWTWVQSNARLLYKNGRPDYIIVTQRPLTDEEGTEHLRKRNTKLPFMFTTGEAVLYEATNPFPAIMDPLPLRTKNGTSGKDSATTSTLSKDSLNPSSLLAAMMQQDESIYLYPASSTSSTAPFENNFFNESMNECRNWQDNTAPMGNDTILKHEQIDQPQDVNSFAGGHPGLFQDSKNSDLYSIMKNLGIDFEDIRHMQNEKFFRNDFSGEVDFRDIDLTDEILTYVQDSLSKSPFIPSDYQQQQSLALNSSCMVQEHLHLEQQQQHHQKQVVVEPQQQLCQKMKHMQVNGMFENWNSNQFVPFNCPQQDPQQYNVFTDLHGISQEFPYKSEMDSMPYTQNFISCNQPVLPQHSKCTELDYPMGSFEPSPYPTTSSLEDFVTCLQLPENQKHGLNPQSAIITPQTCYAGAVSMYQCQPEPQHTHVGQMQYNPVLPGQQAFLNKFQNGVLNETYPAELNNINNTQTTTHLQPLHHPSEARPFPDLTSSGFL

A short description of test [3]: ATG_AP_1_CIS: Attagene CIS-FACTORIAL HepG2 Assay for human Activator Protein 1 (AP-1) (AID 2282931). Particulars: HepG2 Attagene cis-factorial AP-1 reporter mRNA; actives raise or lower the signal. The procedure, abridged:
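HepG2 cells transiently transfected with cis-element-driven reporter transcription units, dosed for 24 hours. Reporter mRNA measured by RT-PCR, 6-FAM labelling, HpaI digestion and capillary electrophoresis. Bidirectional fitting against DMSO baseline.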

Test [4] is described as follows: ATG_AP_2_CIS: Attagene CIS-FACTORIAL HepG2 Assay for human Activator Protein 2 (AP-2) (AID 2282932). Particulars: HepG2 AP-2 cis-reporter, Attagene transcription factor profiling; actives raise or lower the signal. A digest of the protocol:
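Endogenous transcription factor activity is reported through transfected multiplex reporter constructs in HepG2, after 24 h of compound exposure. Transcripts were quantified by RT-PCR and capillary electrophoresis of fluorescent fragments. Bidirectional fit against DMSO.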

A short description of test [5]: ATG_BRE_CIS: Attagene CIS-FACTORIAL HepG2 Assay for human Bone Morphogenetic Protein (BMP) Response Element (BRE) (AID 2282933). Conditions: HepG2 BMP response element reporter, Attagene transcription factor profiling; actives raise or lower the signal. A digest of the protocol:
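A HepG2 multiplex reporter system measured inducible reporter mRNA 24 h post-dosing. Detection: RT-PCR, 6-FAM primer extension, HpaI digestion, capillary electrophoresis. Activity fitted bidirectionally relative to DMSO.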

Test [6] has as its target Retinoic acid receptor alpha (Homo sapiens) (UniProt P10276). The test is described as follows: ATG_DR5_RAR_CIS: Attagene CIS-FACTORIAL HepG2 Assay for human Retinoic Acid Receptor Alpha (RARE), DR5 submotif (AID 2282934). Particulars: HepG2 Attagene cis-factorial RARE DR5 reporter, mRNA; actives raise or lower the signal. The procedure, abridged: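 Transient MRTU transfection of HepG2; 24 h compound treatment; TriZol RNA, oligo(dT) RT, PCR, FAM labelling, capillary electrophoresis. Bidirectional fit vs DMSO. Endogenous TF activity at DR5 RARE.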

For test [7], the target named is Transcription factor E2F1 (Homo sapiens) (UniProt Q01094). The test can be described thus: ATG_E2F_CIS: Attagene CIS-FACTORIAL HepG2 Assay for human E2F Transcription Factor 1 (AID 2282935). Conditions: HepG2 Attagene cis-reporter, E2F reporter RNA transcripts; actives raise or lower the signal. A digest of the protocol:
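Gain or loss of reporter transcript, fitted against DMSO, reflects E2F1-driven transcription. Transiently transfected HepG2 dosed 24 h before RNA isolation. Quantified by fluorescent RT-PCR products separated by capillary electrophoresis.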

Test [8] in a line: ATG_E_Box_CIS: Attagene CIS-FACTORIAL HepG2 Assay for human Enhancer Box (E-box) (AID 2282936). Particulars: HepG2 E-box cis-reporter transcription, actives raise or lower the signal. The procedure, abridged:
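E-box-driven reporter transcripts measured in transiently transfected HepG2 after 24 h exposure: RNA reverse-transcribed, PCR-amplified, fluorescently labelled, digested and resolved by capillary electrophoresis. Gain or loss relative to DMSO.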

Test [9] can be described thus: ATG_M_61_CIS: Attagene CIS-FACTORIAL HepG2 Assay for M61 Transcription Factor (Internal Marker) (AID 2282937). Conditions: HepG2 Attagene CIS-FACTORIAL M61 internal marker reporter; actives raise or lower the signal. A digest of the protocol: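 HepG2 cells transiently transfected with multiplexed cis-promoter reporter units reporting endogenous transcription factor activity, measured 24 h after dosing. Reporter mRNA quantified by RT-PCR and capillary electrophoresis; bidirectional fit against DMSO baseline.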

Test [10] in a line: ATG_EGR_CIS: Attagene CIS-FACTORIAL HepG2 Assay for human Early Growth Response 1 (EGR1) (AID 2282938). Conditions: HepG2 Attagene CIS-FACTORIAL EGR reporter mRNA; actives raise or lower the signal. The procedure, abridged: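 HepG2 cells transiently transfected with cis-element-driven multiplexed reporter units, dosed for 24 h. EGR1-element reporter mRNA quantified by RT-PCR, 6-FAM labelling, HpaI digestion and capillary electrophoresis; bidirectional fit versus DMSO.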

Test [11] is described as follows: ATG_M_19_CIS: Attagene CIS-FACTORIAL HepG2 Assay for M19 Transcription Factor (Internal Marker) (AID 2282939). Particulars: HepG2 Attagene CIS-FACTORIAL M19 internal marker reporter; actives raise or lower the signal. The procedure, abridged:
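Chemical-treated HepG2 (24 h) with MRTU constructs; reporter transcripts detected by fluorescent RT-PCR fragment analysis on capillary electrophoresis. Internal background marker, DMSO as baseline.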

A short description of test [12]: ATG_ERE_CIS: Attagene CIS-FACTORIAL HepG2 Assay for Estrogen Response Element (ERE) (AID 2282940). Conditions: HepG2 ERE cis-reporter, Attagene RNA transcript; actives raise or lower the signal. A digest of the protocol: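 Human liver cells (HepG2) bearing transiently transfected, promoter-regulated reporter units were exposed 24 h. Reporter mRNA induction was detected by capillary electrophoresis of labelled RT-PCR products and fitted bidirectionally to DMSO.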

Test [13] is described as follows: ATG_Ets_CIS: Attagene CIS-FACTORIAL HepG2 Assay for human Erythroblast Transformation Specific (ETS) (AID 2282941). Particulars: HepG2 ETS cis-reporter transcription, actives raise or lower the signal. A digest of the protocol:
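RT-PCR/capillary electrophoresis fluorescence read-out of reporter mRNA; HepG2 transient multi-reporter transfection; 24 h compound exposure; gain or loss of signal fitted bidirectionally relative to DMSO.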

Test [14] addresses Hepatocyte nuclear factor 3-beta (Homo sapiens) (UniProt Q9Y261). The test can be described thus: ATG_FoxA2_CIS: Attagene CIS-FACTORIAL HepG2 Assay for human Forkhead box A2 (FOXA2) (AID 2282942). Conditions: HepG2 cis-reporter transcription factor activity, 24 h; actives raise or lower the signal. A digest of the protocol: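 HepG2 transiently transfected with a multiplexed cis-promoter reporter library read endogenous FOXA2 activity. After 24 h compound exposure, reporter mRNA was quantified by RT-PCR, HpaI digestion and capillary electrophoresis. Bidirectional fit against DMSO.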

Test [15] in a line: ATG_FoxO_CIS: Attagene CIS-FACTORIAL HepG2 Assay for human Forkhead box O (FoxO) (AID 2282943). Conditions: HepG2 Attagene cis-reporter, FoxO element, mRNA; actives raise or lower the signal. A digest of the protocol:
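HepG2, transient MRTU transfection (cis element, endogenous TFs). Dose 24 h. TriZol RNA → oligo(dT) RT → PCR → 6-FAM primer extension → HpaI cut → CE. Gain/loss vs DMSO.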

A short description of test [16]: ATG_GATA_CIS: Attagene CIS-FACTORIAL HepG2 Assay for human GATA Binding Protein (AID 2282944). Conditions: HepG2 GATA cis-element reporter, Attagene multiplex mRNA; actives raise or lower the signal. The procedure, abridged:
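Transfected cis-reporter HepG2 cells were treated with chemicals for 24 hours. Total RNA was then converted to cDNA, amplified with reporter-specific primers and analysed by fluorescent capillary electrophoresis, using DMSO-treated wells as baseline.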

Test [17] is described as follows: ATG_GLI_CIS: Attagene CIS-FACTORIAL HepG2 Assay for human Zinc Finger Protein GLI1 (AID 2282945). Particulars: HepG2, Attagene cis-factorial reporter mRNA, GLI element; actives raise or lower the signal. A digest of the protocol:
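Bidirectional curve fits relative to DMSO, using reporter mRNA levels from RT-PCR plus capillary electrophoresis. Cells were HepG2 transiently carrying cis-regulated reporter constructs, harvested 24 h after dosing.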

Test [18] concerns the target Bile acid receptor (Homo sapiens) (UniProt Q96RI1). The test can be described thus: ATG_IR1_CIS: Attagene CIS-FACTORIAL HepG2 Assay for human Nuclear Receptor Subfamily 1 Group H Member 4 (NR1H4), IR1 submotif (AID 2282946). Particulars: IR1 reporter transcription, actives raise or lower the signal. A digest of the protocol:
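HepG2 cells transiently transfected with multiplexed cis-element reporter units read endogenous transcription factor activity. After 24 h compound exposure, reporter mRNA was quantified by RT-PCR, fluorescent labelling, HpaI digestion and capillary electrophoresis; bidirectional fitting versus DMSO baseline.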

Test [19] is described as follows: ATG_ISRE_CIS: Attagene CIS-FACTORIAL HepG2 Assay for human Interferon Regulatory Factor 1 (IRF1) binding to an Interferon-Stimulated Response Element (ISRE) (AID 2282948). Particulars: HepG2 ISRE cis-reporter (Attagene), mRNA transcription readout; actives raise or lower the signal. The procedure, abridged:
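Read-out: fluorescent RT-PCR products resolved by capillary electrophoresis, reporting endogenous transcription factor activity via ISRE-driven reporter mRNA in transfected HepG2 cells dosed for 24 h; gain or loss fitted relative to DMSO.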

A short description of test [20]: ATG_GRE_CIS: Attagene CIS-FACTORIAL HepG2 Assay for human Glucocorticoid Response Elements (GRE) (AID 2282947). Conditions: HepG2 GRE cis-reporter, Attagene multiplex mRNA; actives raise or lower the signal. A digest of the protocol: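 Reporter transcripts read by RT-PCR with capillary electrophoresis fluorescence after a 24 h chemical exposure of HepG2 cells transiently transfected with multiple cis-element reporter units. Gain or loss fitted against DMSO.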

Chain of Transcription factor E2F1 (Homo sapiens) (Q01094 whole entry, looked up): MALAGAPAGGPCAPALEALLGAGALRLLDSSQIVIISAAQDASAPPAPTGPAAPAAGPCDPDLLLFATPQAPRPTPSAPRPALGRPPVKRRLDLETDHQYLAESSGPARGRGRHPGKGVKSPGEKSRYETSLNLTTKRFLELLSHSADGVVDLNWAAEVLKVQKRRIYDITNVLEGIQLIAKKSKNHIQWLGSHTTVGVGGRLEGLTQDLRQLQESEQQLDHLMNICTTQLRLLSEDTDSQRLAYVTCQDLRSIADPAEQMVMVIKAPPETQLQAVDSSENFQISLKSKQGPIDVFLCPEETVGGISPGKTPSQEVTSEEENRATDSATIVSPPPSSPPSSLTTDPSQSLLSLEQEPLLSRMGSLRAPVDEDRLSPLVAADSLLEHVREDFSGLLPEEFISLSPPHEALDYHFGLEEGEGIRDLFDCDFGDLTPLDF
Chain of Retinoic acid receptor alpha (Homo sapiens) (P10276 whole entry, looked up): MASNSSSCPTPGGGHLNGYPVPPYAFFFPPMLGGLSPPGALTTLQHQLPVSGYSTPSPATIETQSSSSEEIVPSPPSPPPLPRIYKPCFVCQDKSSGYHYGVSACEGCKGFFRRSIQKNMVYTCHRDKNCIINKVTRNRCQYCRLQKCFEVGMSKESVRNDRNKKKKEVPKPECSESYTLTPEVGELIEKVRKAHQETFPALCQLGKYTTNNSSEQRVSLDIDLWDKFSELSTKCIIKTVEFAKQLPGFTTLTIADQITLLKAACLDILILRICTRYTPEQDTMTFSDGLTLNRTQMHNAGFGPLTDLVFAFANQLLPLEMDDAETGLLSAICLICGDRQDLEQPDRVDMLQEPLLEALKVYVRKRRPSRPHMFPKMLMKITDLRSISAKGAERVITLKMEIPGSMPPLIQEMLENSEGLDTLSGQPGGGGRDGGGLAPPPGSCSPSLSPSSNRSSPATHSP
Chain of Hepatocyte nuclear factor 3-beta (Homo sapiens) (Q9Y261 whole entry, looked up): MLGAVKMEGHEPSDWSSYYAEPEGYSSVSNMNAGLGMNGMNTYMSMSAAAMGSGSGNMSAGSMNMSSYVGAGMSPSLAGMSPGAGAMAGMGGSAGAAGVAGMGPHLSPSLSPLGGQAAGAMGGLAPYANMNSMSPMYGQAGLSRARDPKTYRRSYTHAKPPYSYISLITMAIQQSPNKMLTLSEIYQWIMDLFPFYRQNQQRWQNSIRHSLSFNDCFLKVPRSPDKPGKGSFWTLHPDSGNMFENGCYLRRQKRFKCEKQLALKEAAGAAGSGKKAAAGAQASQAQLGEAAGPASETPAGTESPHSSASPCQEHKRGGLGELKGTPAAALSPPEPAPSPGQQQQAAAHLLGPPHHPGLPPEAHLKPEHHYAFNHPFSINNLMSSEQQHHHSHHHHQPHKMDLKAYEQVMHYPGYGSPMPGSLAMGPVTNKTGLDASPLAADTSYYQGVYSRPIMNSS
Chain of Bile acid receptor (Homo sapiens) (Q96RI1 whole entry, looked up): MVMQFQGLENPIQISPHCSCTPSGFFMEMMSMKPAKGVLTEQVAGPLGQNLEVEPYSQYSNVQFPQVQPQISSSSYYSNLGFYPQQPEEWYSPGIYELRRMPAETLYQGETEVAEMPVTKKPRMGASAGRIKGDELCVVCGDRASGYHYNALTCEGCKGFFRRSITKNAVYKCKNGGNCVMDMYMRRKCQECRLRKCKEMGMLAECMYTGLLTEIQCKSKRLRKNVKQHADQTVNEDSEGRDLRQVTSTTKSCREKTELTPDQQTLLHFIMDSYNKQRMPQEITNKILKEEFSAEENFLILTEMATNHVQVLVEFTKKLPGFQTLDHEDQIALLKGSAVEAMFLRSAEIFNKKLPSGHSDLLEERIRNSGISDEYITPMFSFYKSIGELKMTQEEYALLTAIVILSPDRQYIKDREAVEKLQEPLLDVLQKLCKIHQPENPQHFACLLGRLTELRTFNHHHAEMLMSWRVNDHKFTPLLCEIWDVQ

With `CCCCC(CC)COC(=O)Cl` (stereo unspecified), the call in test [1], in test [2], in test [3], in [4], in test [5] and in test [6] was inactive. Also, the result in test [7], in test [8], in [9], in [10], in test [11] and in test [12] was inactive. The result in test [13], in test [14], in test [15], in test [16], in test [17] and in test [18] was inactive. In addition, the compound was classed as inactive in [19].
For the compound `N#Cc1ccncc1`, the call in [1], in test [2], in test [3], in test [4], in test [5] and in [6] was inactive. Further, the compound was called inactive in test [7], in [8], in test [9], in test [10], in test [11] and in [12]. For the same compound, the result in test [13], in [14], in [15], in test [16], in [17] and in test [19] was inactive.
In the case of `CCCCCCCCCCCCOS(=O)(=O)O`, the concentration at half-maximal activity (AC50) in [1] was 49.3 µM (active). In addition, the compound was called inactive in [1], in test [3], in [4], in [5], in [7] and in test [8]. Further, the call in test [9], in test [10], in test [13], in [14], in test [15] and in [16] was inactive. The outcome in test [17], in test [20] and in test [19] was inactive.
As to `Oc1c(Br)cc(Br)cc1Br`, the outcome in test [1], in [4], in [6], in test [7], in [9] and in test [11] was inactive. For the same compound, the compound was called inactive in test [13], in test [14], in [15], in test [16], in [17] and in [19]. The half-maximal activity concentration (AC50) is 49.5 µM (active) in [2]; 27.7 µM (active) in [3]; 126 µM (active) in test [5]; 30.4 µM (active) in test [8]; 31.9 µM (active) in test [10]; 24.9 µM (active) in test [12].
